Hit rate of the full screen: of about 65,000 compounds, about 3,600 (5.5%) were called active.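 Rule for the calls: active = at 10 µM, mean starting fluorescence two-fold or more over control wells; inactive = the rest.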 The full list was thinned out, with actives kept by preference.

This experiment can be described thus: intrinsic fluorescence of library compounds, ex339/em460 – biochemical, MLSMR library, data from DPM-DC assay, artefact control, profiling panel (AID 709).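 Note: signal is the first read of a kinetic run.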 Particulars: compound autofluorescence, ex339/em460 nm, NADH buffer; at 10 µM; hits give high values; 1 = no-compound wells, NADH background.
`Cc1nn(-c2ccccc2)c2c1C(=O)NC(=O)C(C)(C)C2`: the fluorescence fold increase is 1.03 (inactive).
In the case of `C=CCn1c2ccccc2c2nnc(SC(CC)C(=O)Nc3nc(C)c(C(=O)OCC)s3)nc21` (stereo unspecified) it was 1.22 (inactive); in that of `Cc1nc(SC(C)C)[nH]c(=O)c1Cc1ccccc1`, 1.11 (inactive); in that of `O=C(CN1CCN(C(=O)c2cccc(F)c2)CC1)Nc1ccccc1F`, 1.17 (inactive).
In the case of `COCCn1c(=O)[nH]c2cc(C(=O)NCc3cccnc3)ccc2c1=O` it was 1.48 (inactive).
Next, `Cc1nnc(SCC(=O)Nn2cnnc2)s1`: 1.03 (inactive).
In the case of `Cn1c(=O)[nH]c(=O)c2c1nc(CN1CCN(c3ccccc3F)CC1)n2CCc1ccccc1`, the fluorescence fold increase was 1.09 (inactive).
Next, `COc1ccc(CC(=O)Nc2ccc(-c3nnc(-c4ccccc4)o3)cc2)cc1`: 2.23 (active).
Take `Cc1cc2cc(CN(Cc3cccs3)Cc3nnnn3CC3CCCO3)c(=O)[nH]c2cc1C` (stereo unspecified): the fluorescence fold increase is 1.42 (inactive).
Consider `COC(=O)c1ccccc1NC(=O)c1ccccc1NS(C)(=O)=O`, for which the fluorescence fold increase was 1.13 (inactive).
In the case of `CCOC(=O)N1CCN(C(=O)c2ccc(S(=O)(=O)c3ccc(C)cc3)c(NC(C)=O)c2)CC1` it was 1.2 (inactive); in that of `CCCC(=O)Nc1ccc2c(c1)nc1n2CCSC1`, 1.21 (inactive); in that of `CNC(=O)NCCN1CCCC1=O`, 1.05 (inactive).
Next, `Cn1nc(-c2ccc(Cl)cc2)c2cc(C(=O)NCc3ccco3)sc21`: 2.11 (active); `Brc1cnc(N2CCCC2)nc1N1CCCCC1`: 1.08 (inactive).
Next, `CCOc1ccc(OCC)c(NC(=O)CSc2nnc(Cn3cnc4ccccc43)n2C)c1`: 1.12 (inactive); `Cc1nc2ccc(NC(=O)N3CCC(c4ccccc4)C3)cc2nc1C` (stereo unspecified): 2.93 (active); `CC(=O)c1cc(-c2ccccc2)[nH]c1N1CCCC1`: 1.05 (inactive).
For `CCN(CC)CCNC(=O)C1c2ccccc2C(=O)N(C)C1c1cn(C)c2ccccc12` (stereo unspecified), the fluorescence fold increase is 1.07 (inactive).
As for `O=C(Nc1ccc(S(=O)(=O)N2CCCCC2)cc1)c1cnccn1`, the fluorescence fold increase is 1.14 (inactive).
Next, `Cc1ccc(C(=O)Nc2nnc(-c3cccs3)s2)cc1C`: 3.04 (active).
In the case of `O=C(CSc1nnc(-c2ccc(NS(=O)(=O)c3ccccc3)cc2)o1)NCC1CCCO1` (stereo unspecified) it was 1.01 (inactive); in that of `CC(C)CC(=O)N=C1SC2CS(=O)(=O)CC2N1CCc1ccccc1` (stereo unspecified), 1.1 (inactive); in that of `Cc1ccc(S(=O)(=O)c2c(N)n(C)c3nc4ccccc4nc23)cc1`, 3.95 (active).
`CCOc1ccc2[nH]c(=O)c(C(c3nnnn3CCOC)N3CCOCC3)cc2c1` (stereo unspecified): the fluorescence fold increase was 5.03 (active).
Next, `COc1ccc(S(=O)(=O)N2CCCC2)c(C)c1C`: 1.06 (inactive).
In the case of `O=C1c2ccccc2C(O)N1Cc1ccccc1Cl` (stereo unspecified) it was 1.04 (inactive); in that of `CC(C)C(=O)N1c2ccccc2NC2=C(C(=O)CCC2)C1c1ccc(N(C)C)cc1` (stereo unspecified), 1.05 (inactive).
In the case of `CCCCCCn1c(CN2CCCCC2)nc2c1c(=O)n(C)c(=O)n2C` it was 1.13 (inactive); in that of `CCOC(=O)c1cnc2sccn2c1=O`, 3.33 (active).
For `N/C(=N\c1nc2ccccc2o1)NC(=O)C(Cc1ccccc1)N1C(=O)c2ccccc2C1=O` (stereo unspecified), the fluorescence fold increase was 1.09 (inactive).

The values are drawn from PubChem BioAssay AID709 (SRMLSC, 2007).
